High-throughput results: PubChem BioAssay, several laboratories
Bead autofluor = flagged as autofluorescent in microsphere protease counterscreen; AID 624483; hit rate 3.1% among 360,000; fluorescence intensity (no concentration beside the values); compound autofluorescence counterscreen, microsphere flow cytometry; active compounds read high; in the data active = fluorescence intensity above about 16000; inconclusive = no clear call, values can overlap the other calls
BoNT-F LC inh = BoNT F light chain protease inhibition. hit rate 0.22% among 360,000. inhibition, % at 10 µM. Multiplex microsphere protease cleavage assay, flow cytometry; in the data active = inhibition above about 35%, passing the limit was not always enough; inconclusive = no clear call, values can overlap the other calls; also: plate controls were buffer without enzyme for full effect and enzyme alone for no effect
BH1578 lux ind = induces V. cholerae light production without autoinducers. hit rate 0.16% among 350,000. V. cholerae BH1578 lux reporter, luminescence, 6 h. activation, % at 18.7 µM. AID 588436; in the data active = activation mostly above about 9.7%, no sharp cut-off; inconclusive = no clear call, values can overlap the other calls; inactive = mostly below about 3.7%
Anthrax LF inh2 = inhibitors of Bacillus anthracis lethal factor protease; multiplex microsphere protease cleavage assay, LF; inhibition, % at 10 µM; hit rate 0.12% among 360,000; also: plate controls were buffer without enzyme for full effect and enzyme alone for no effect
Target sequence (P15917 whole entry, looked up): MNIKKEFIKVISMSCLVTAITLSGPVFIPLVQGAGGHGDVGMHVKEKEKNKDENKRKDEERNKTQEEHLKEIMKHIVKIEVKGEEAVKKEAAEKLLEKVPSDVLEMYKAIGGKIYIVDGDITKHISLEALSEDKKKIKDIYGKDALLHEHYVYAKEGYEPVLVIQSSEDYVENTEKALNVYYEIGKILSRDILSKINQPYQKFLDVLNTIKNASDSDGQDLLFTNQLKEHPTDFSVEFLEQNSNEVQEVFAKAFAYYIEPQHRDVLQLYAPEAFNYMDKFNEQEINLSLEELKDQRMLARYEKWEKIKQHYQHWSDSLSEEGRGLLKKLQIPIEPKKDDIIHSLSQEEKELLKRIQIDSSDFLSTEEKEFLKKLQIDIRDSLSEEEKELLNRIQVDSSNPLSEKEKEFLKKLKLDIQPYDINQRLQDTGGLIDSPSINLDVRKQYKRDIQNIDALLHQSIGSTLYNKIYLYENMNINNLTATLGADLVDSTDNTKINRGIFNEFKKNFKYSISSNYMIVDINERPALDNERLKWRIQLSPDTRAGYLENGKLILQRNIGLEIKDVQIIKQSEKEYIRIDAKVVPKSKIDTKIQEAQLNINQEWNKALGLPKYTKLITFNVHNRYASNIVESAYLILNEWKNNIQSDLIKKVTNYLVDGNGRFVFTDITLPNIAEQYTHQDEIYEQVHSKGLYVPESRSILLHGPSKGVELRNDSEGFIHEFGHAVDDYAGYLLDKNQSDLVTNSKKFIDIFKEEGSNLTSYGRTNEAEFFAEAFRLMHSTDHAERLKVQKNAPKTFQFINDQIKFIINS
BoNT A protease = inhibitors of Botulinum neurotoxin A light chain protease. multiplex microsphere protease substrate cleavage, flow cytometry. inhibition, % at 10 µM. hit rate 0.17% among 360,000. AID 588499; also: plate controls were buffer without enzyme for full effect and enzyme alone for no effect
BJeLR lethal = BJeLR cell viability loss. inhibition, % (no concentration beside the values). hit rate 0.17% among 300,000. BJeLR (HRASV12) viability, CellTiter-Glo ATP luminescence, 48 h; in the data active = inhibition above about 50%; inconclusive = no clear call, values can overlap the other calls
Numbers without * were called inactive; i = inactive; ? = inconclusive; . = no result given. Most compounds without a hit are left out; they make up all but 3.7% or so of the library. Rule as the data show it, unless noted: active = inhibition above about 30%; inconclusive = no clear call, values can overlap the other calls; inactive = below that.

SMILES	Bead autofluor	BoNT-F LC inh	BH1578 lux ind	Anthrax LF inh2	BoNT A protease	BJeLR lethal
CCOc1ccc(C(=O)Nc2ccc(NC(=O)c3ccco3)c(Cl)c2)cc1Br	22914*	0	-2	-2	?	24
Cc1cc(Cl)n2c(nc3ccccc32)c1C#N	4318	0	0	-3	0	61*
COC(=O)c1sc2ncccc2c1OCc1ccccc1Cl	18888*	0	i	-7	2	4
CNc1cncc(-c2cc(OC)c(OC)c(OC)c2)n1	3809	2	-2	-5	0	.
Cc1ccnc(N2CCCC(C(=O)Nc3nnc(C)s3)C2)n1 (configuration not stated)	10963	-3	0	-3	0	0
Cc1ccc(CN2CCN(C(=O)C3CCC3)CC2)cc1	22954*	-3	3	-9	1	3
Cc1cc(C)c(C#N)c(SCC(=O)c2cccs2)n1	22840*	-1	-1	4	?	2
O=C(O)CCCCCNC(=O)c1ccncc1	19428*	0	i	-5	?	3
CC(=O)Nc1cc(-c2ccccc2N(C)C)cn2c(-c3ccc(S(C)(=O)=O)cc3)cnc12	2766	-1	3	-3	0	.
CC1CN(C(=O)Nc2ccc3c(c2)OCO3)CC(C)O1 (configuration not stated)	20354*	8	0	2	6	3
Cc1csc(-c2cc(C(=O)NCc3ccc(F)cc3)n[nH]2)c1	3747	-5	0	-1	0	.
O=C(Nc1cccc2cccnc12)c1cccnc1	18275*	7	0	-1	6	-5
COc1ccc(/C=C/C(=O)NCCCNC(=O)/C=C/c2ccc(OC)c(OC)c2)cc1OC	5572	-4	0	-2	0	-11
CCCCCCN1C[C@@H](O)[C@H](n2cc(-c3ccc(F)cc3)nn2)C[C@@H]1c1ccccc1	3770	3	0	-6	0	.
CC(C)c1ccc(/C=C(\c2nc3ccccc3[nH]2)S(=O)(=O)c2ccccc2)cc1	2231	-2	i	-1	-1	7
COC(=O)[C@]12CCCCC=C1N(Cc1ccco1)C(=O)[C@H](CC(=O)N1CCCCC1)C2	5250	-2	.	-7	0	.
Cc1ccc(OCc2nnc(SCC(=O)Nc3ccc4c(c3)OCO4)n2C)cc1	26293*	-14	i	-6	-8	-3
COc1ccc(-n2c(C)nn(C)c2=O)cc1	15801	2	i	-1	1	-2
O=C(c1ccc(F)cc1)N1CCC(N2CCCCCC2)CC1	16826*	-4	0	-3	0	-9
COc1cccc(/C=C2\SC(=O)N(CCC(=O)NCCCn3ccnc3)C2=O)c1	6062	-1	3	-2	-1	4
CC1ON=C(c2ccccn2)N(Cc2ccc(S(C)(=O)=O)cc2)C1=O (configuration not stated)	5003	-18	0	-1	-2	.
Cc1ccc(C)c(OCCn2cc(/C=C(\C#N)C(=O)NCc3cccs3)c3ccccc32)c1	22488*	3	i	-2	2	10
COc1cc(OC)c(OC)cc1CN1CCN(c2ccccc2OC)CC1	24136*	-5	i	1	?	10
CC(C)Cc1ccc(-c2cc(=O)[nH][nH]2)cc1	4511	2	0	-4	0	4
c1ccc2c(c1)ccc1ccccc12	5652	-3	0	-5	0	.
COc1ccc(S(=O)(=O)N(CC(=O)NC(C)C)Cc2ccccc2)cc1	7545	6	i	-1	0	-27
Cc1[nH]c(=O)[nH]c1C(=O)CCCCC(=O)OCC(=O)Nc1ccccn1	4438	70*	-7	-1	9	-4
CC(C)NC(=O)N(C)C[C@H]1OCCCC[C@@H](C)Oc2ccc(N(C)C)cc2C(=O)N([C@H](C)CO)C[C@@H]1C	4658	-10	.	1	0	.
COc1ccccc1-c1nnc(SC2CCc3ccccc3NC2=O)s1 (configuration not stated)	20615*	-2	i	2	?	9
